Compounds without any hit were thinned out: in the full panel of roughly 83,000, 20% have a hit.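 Percent growth is the endpoint: 0 to 100 indicates growth inhibition (40 means 60% inhibition), 0 means no net growth, and negative values indicate cell death.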 A number with no mark means an inactive call. Active and inactive are the calls of the source. Rule for the calls: active = growth percent below 10; inactive = the rest.

What all share (test): NCI-60 one-dose screen, 48 h (100 = growth as untreated, 0 = no growth, -100 = all killed)
The subject of one assay is K-562 leukemia. The conditions noted are these: 10 µM unless noted.
The next assay concerns MALME-3M melanoma. The conditions noted are these: 10 µM unless noted.
Another assay concerns MDA-MB-231 breast. The conditions noted are these: 10 µM unless noted.
The test system of the next assay is RXF 393 renal. The note with it: 10 µM unless noted.
For a further assay, the system named is SF-268 CNS. The note with it: 10 µM unless noted.
The test system of another assay is SF-295 CNS. The conditions noted are these: 10 µM unless noted.
The subject of another assay is SF-539 CNS. The note with it: 10 µM unless noted.
In the next assay the test system is UACC-257 melanoma. The conditions noted are these: 10 µM unless noted.
Another assay deals with M14 melanoma. The conditions noted are these: 10 µM unless noted.
For another assay, the system named is HCT-15 colon. The note with it: 10 µM unless noted.
The subject of another assay is HT29 colon. The note with it: 10 µM unless noted.
A further assay has as its system SNB-75 CNS. The note with it: 10 µM unless noted.
The next assay deals with SNB-19 CNS. The conditions noted are these: 10 µM unless noted.
In another assay the test system is U251 CNS. The conditions noted are these: 10 µM unless noted.
A further assay concerns PC-3 prostate. The conditions noted are these: 10 µM unless noted.
For the next assay, the system named is SK-MEL-5 melanoma. The conditions noted are these: 10 µM unless noted.
The test system of another assay is UACC-62 melanoma. The note with it: 10 µM unless noted.
The next assay has as its system LOX IMVI melanoma. The note with it: 10 µM unless noted.
For another assay, the system named is SK-MEL-28 melanoma. The conditions noted are these: 10 µM.
Another assay relates to SK-MEL-2 melanoma. The note with it: 10 µM unless noted.

In the case of `CCOc1ccc(Nc2ccnc3cc(Cl)ccc23)cc1`, the growth in the assay with K-562 leukemia was 9.05% (active); in the assay on MALME-3M melanoma it was -25.2% (active); in the assay on MDA-MB-231 breast, -31.6% (active); with RXF 393 renal, 3.65% (active); in the assay on SF-268 CNS it was 22.7%; with SF-295 CNS, -53% (active). Also, the growth in the assay with SF-539 CNS is 24.4%; with UACC-257 melanoma, -33.6% (active); with M14 melanoma it was 14.7%; with HCT-15 colon it was 17.2%; with HT29 colon, 1.61% (active); in the assay with SNB-75 CNS it was 1.25% (active). Further, the growth with SNB-19 CNS was 16%; in the assay on U251 CNS, 4.87% (active); with PC-3 prostate, 4.74% (active); in the assay on SK-MEL-5 melanoma, -12.5% (active); in the assay with UACC-62 melanoma, 21.9%; in the assay with LOX IMVI melanoma, -22.3% (active). The figures for the growth with SK-MEL-28 melanoma and with SK-MEL-2 melanoma were 31.1% and -40.5% (active), respectively.

Consider `N#Cc1c(N)nc2c(c1N)C(c1ccc(F)cc1)c1ccc(N)cc1O2` (stereo not given), for which the growth is 104% in the assay on K-562 leukemia; 136% in the assay with MALME-3M melanoma; 118% in the assay on MDA-MB-231 breast; 92.3% with RXF 393 renal; 105% in the assay on SF-268 CNS; 83.1% in the assay with SF-295 CNS. For the same compound, the growth is 103% in the assay with SF-539 CNS; 102% in the assay on UACC-257 melanoma; 111% in the assay with M14 melanoma; 100% in the assay on HCT-15 colon; 112% in the assay on HT29 colon; 86.6% with SNB-75 CNS. The growth with SNB-19 CNS is 127%; with U251 CNS, 102%; with PC-3 prostate it was 106%; in the assay with SK-MEL-5 melanoma it was 96.1%; in the assay with UACC-62 melanoma, 111%; with LOX IMVI melanoma it was 110%. The growth in the assay on SK-MEL-28 melanoma is 109%; in the assay with SK-MEL-2 melanoma, 112%.

Turning to `O=C(Nc1ccc(N2CCNCC2)cc1)c1[nH]ncc1Nc1cc(C2CC2)ncn1`, the growth is 24.2% with K-562 leukemia; 61.5% in the assay on MALME-3M melanoma; 81.1% in the assay with MDA-MB-231 breast; 46.5% in the assay on RXF 393 renal; 60% in the assay with SF-268 CNS; 76.9% in the assay with SF-295 CNS. The growth was 46.1% in the assay on SF-539 CNS; 75.9% in the assay with UACC-257 melanoma; 45.3% in the assay with M14 melanoma; 35.6% with HCT-15 colon; 49.2% with HT29 colon; 31.5% with SNB-75 CNS. For the same compound, the growth was 65.4% in the assay with SNB-19 CNS; 68.6% with U251 CNS; 30.2% in the assay with PC-3 prostate; 52.3% in the assay with SK-MEL-5 melanoma; 50% with UACC-62 melanoma; 36.1% in the assay with LOX IMVI melanoma. Further, the growth in the assay on SK-MEL-28 melanoma is 79.5%; with SK-MEL-2 melanoma, 64.5%.

For `COc1cc(/C=C2\CCC/C(=C\c3cc(CN4CCOCC4)c(O)c(OC)c3)C2=O)cc(CN2CCOCC2)c1O`, the growth in the assay on K-562 leukemia is 15.3%; in the assay with MALME-3M melanoma it was 46.3%; with MDA-MB-231 breast, 26.2%; in the assay with RXF 393 renal, 6.08% (active); in the assay with SF-268 CNS, 42.3%; in the assay on SF-295 CNS, 59.6%. Besides, the growth with SF-539 CNS was 32%; with UACC-257 melanoma it was 64.7%; with M14 melanoma, 36.7%; in the assay with HCT-15 colon, 21.9%; in the assay with HT29 colon it was 3.44% (active); in the assay with SNB-75 CNS, 4.53% (active). The growth in the assay with SNB-19 CNS is 52.8%; in the assay with U251 CNS, 22%; with PC-3 prostate, 39.9%; with SK-MEL-5 melanoma it was 52.3%; with UACC-62 melanoma, 40%; in the assay with LOX IMVI melanoma, 13.3%. Moreover, the values for the growth with SK-MEL-28 melanoma and with SK-MEL-2 melanoma were 58.7% and 62.7%, respectively.

As for `Nc1ccc(-c2nc3cc(Oc4ccc(Oc5ccc6[nH]c(-c7ccc(N)cc7)nc6c5)cc4)ccc3[nH]2)cc1`, the growth is 94.9% in the assay with K-562 leukemia; 81.4% in the assay with MALME-3M melanoma; 103% in the assay on MDA-MB-231 breast; 107% in the assay on RXF 393 renal; 113% with SF-268 CNS; 63.4% in the assay on SF-295 CNS. The growth in the assay with SF-539 CNS is 102%; in the assay with UACC-257 melanoma it was 95.8%; in the assay with M14 melanoma, 94%; in the assay with HCT-15 colon it was 100%; with HT29 colon, 70.2%; in the assay with SNB-75 CNS, 115%. For the same compound, the growth in the assay on SNB-19 CNS is 110%; in the assay with U251 CNS, 96.6%; in the assay on PC-3 prostate, 115%; in the assay with SK-MEL-5 melanoma, 87.5%; in the assay on UACC-62 melanoma it was 58.8%; with LOX IMVI melanoma, 99.2%. The growth in the assay on SK-MEL-28 melanoma is 101%; with SK-MEL-2 melanoma, 82.1%.

With `Cc1ccc(NCCNCC(O)CO)c2c(=O)c3ccccc3sc12` (stereo not given), the growth in the assay on K-562 leukemia is -13.4% (active); in the assay on MALME-3M melanoma it was -12.4% (active); in the assay with MDA-MB-231 breast it was -15.9% (active); with RXF 393 renal, 13.8%; in the assay with SF-268 CNS, 29.3%; with SF-295 CNS, 25.4%. Further, the growth is 47.3% in the assay with SF-539 CNS; 6.52% (active) in the assay with UACC-257 melanoma; -71% (active) in the assay on M14 melanoma; -37.2% (active) in the assay with HCT-15 colon; -61.1% (active) with HT29 colon; 44.6% with SNB-75 CNS. For the same compound, the growth with SNB-19 CNS is 26.3%; in the assay on U251 CNS, 9.2% (active); in the assay on PC-3 prostate it was 13.6%; with SK-MEL-5 melanoma, -81% (active); in the assay on UACC-62 melanoma it was -49.9% (active); with LOX IMVI melanoma it was -95.2% (active). Also, the growth was 1.81% (active) in the assay on SK-MEL-28 melanoma and 75.8% in the assay on SK-MEL-2 melanoma.

On to `COc1cc(/C=C2\CN(C)C/C(=C\c3cc(CN4CCCCC4)c(O)c(OC)c3)C2=O)cc(CN2CCCCC2)c1O`, for which the growth was 10.2% in the assay with K-562 leukemia; 84.6% in the assay with MALME-3M melanoma; 7.14% (active) in the assay with MDA-MB-231 breast; 29.7% with RXF 393 renal; 41% with SF-268 CNS; 91.7% with SF-295 CNS. Further, the growth was 48.6% in the assay on SF-539 CNS; 76.9% in the assay on UACC-257 melanoma; 70.3% in the assay with M14 melanoma; 18.6% in the assay on HCT-15 colon; 3.56% (active) in the assay with HT29 colon; 66.9% in the assay on SNB-75 CNS. In addition, the growth with SNB-19 CNS was 70.9%; in the assay with U251 CNS, 15%; with PC-3 prostate, 32.7%; in the assay on SK-MEL-5 melanoma, 70.6%; with UACC-62 melanoma, 60.6%; in the assay with LOX IMVI melanoma, 5.17% (active). The results for the growth in the assay on SK-MEL-28 melanoma and with SK-MEL-2 melanoma were 93.5% and 73.2%, respectively.

Regarding `COc1ccc(C2=Nn3c(NN)nnc3SC2)cc1`, the growth was 83.3% in the assay on K-562 leukemia; 109% in the assay with MALME-3M melanoma; 103% in the assay with MDA-MB-231 breast; 95.8% with RXF 393 renal; 100% in the assay with SF-268 CNS; 106% in the assay with SF-295 CNS. Further, the growth in the assay with SF-539 CNS is 95.6%; with UACC-257 melanoma it was 84.3%; in the assay with M14 melanoma, 113%; with HCT-15 colon, 114%; in the assay with HT29 colon it was 83.8%; with SNB-75 CNS, 92.4%. Moreover, the growth with SNB-19 CNS was 104%; with U251 CNS it was 99.7%; in the assay on PC-3 prostate, 87.6%; with SK-MEL-5 melanoma it was 91.5%; in the assay with UACC-62 melanoma, 104%; in the assay with LOX IMVI melanoma, 99.9%. Further, the growth in the assay on SK-MEL-28 melanoma is 110%; with SK-MEL-2 melanoma it was 94.4%.

The values above are taken from PubChem BioAssay (NCI).
